Tests used:
Assay in all cases: log2 ratio of Biotin-Ahx-Ub-VS probe labelling (fragment/DMSO); higher = less target engagement (more negative = stronger competition), active = hit call of the paper (q ≤ 0.05, log2 ratio ≤ -1)
Conditions in all cases: compound concentration: 200 uM; treatment time: 3 h
[1] = biological target: USP34 (UniProt Q70CQ2)
In short: (§1)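 In triplicate, 495 µg of HEK293T lysate per sample was incubated with fragment at 200 µM or vehicle for 3 h. Biotin-Ahx-Ub-VS was then added to 0.5 µM final for 1 h, and labelled DUBs were captured with NeutrAvidin, digested with LysC and trypsin, and measured by diaPASEF LC-MS/MS. Data are average log2 fragment/vehicle ratios by unpaired t-test from global-median-normalised Spectronaut label-free quantities, restricted to proteins with ≥2 unique peptides.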

[2] = biological target: T1, USP36 (UniProt Q9P275)
T1 sequence (whole entry): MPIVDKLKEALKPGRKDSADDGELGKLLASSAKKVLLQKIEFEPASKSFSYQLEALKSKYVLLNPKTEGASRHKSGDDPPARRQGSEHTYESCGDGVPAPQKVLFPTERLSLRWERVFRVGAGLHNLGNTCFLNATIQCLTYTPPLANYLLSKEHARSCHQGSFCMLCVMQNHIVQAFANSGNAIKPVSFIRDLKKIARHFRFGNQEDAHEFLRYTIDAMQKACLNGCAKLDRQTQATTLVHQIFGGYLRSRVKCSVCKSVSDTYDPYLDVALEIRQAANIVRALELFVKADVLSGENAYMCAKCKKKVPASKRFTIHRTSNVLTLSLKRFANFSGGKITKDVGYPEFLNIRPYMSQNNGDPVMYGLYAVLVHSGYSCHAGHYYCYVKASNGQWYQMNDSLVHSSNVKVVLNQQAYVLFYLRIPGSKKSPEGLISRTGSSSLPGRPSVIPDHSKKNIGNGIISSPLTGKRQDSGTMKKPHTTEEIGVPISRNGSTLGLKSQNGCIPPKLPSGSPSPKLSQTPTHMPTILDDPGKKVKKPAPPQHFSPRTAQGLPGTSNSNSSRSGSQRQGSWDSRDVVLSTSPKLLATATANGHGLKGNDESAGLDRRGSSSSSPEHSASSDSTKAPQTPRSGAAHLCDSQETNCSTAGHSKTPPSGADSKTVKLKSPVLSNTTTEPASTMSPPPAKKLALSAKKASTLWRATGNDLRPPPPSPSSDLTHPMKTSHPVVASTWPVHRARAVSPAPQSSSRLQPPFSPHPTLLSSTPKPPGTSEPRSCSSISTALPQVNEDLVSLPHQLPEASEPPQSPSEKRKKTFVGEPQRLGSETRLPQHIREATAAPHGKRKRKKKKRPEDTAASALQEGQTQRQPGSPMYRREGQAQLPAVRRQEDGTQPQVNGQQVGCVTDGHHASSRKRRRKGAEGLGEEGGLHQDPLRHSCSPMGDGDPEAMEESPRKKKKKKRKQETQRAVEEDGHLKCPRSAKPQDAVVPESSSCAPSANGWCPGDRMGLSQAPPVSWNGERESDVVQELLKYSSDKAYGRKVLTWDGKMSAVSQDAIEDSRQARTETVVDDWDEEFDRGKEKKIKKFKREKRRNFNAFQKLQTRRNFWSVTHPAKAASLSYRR
In short: as §1

[3] = biological target: T2, USP38 (UniProt Q8NB14)
T2 sequence (whole entry): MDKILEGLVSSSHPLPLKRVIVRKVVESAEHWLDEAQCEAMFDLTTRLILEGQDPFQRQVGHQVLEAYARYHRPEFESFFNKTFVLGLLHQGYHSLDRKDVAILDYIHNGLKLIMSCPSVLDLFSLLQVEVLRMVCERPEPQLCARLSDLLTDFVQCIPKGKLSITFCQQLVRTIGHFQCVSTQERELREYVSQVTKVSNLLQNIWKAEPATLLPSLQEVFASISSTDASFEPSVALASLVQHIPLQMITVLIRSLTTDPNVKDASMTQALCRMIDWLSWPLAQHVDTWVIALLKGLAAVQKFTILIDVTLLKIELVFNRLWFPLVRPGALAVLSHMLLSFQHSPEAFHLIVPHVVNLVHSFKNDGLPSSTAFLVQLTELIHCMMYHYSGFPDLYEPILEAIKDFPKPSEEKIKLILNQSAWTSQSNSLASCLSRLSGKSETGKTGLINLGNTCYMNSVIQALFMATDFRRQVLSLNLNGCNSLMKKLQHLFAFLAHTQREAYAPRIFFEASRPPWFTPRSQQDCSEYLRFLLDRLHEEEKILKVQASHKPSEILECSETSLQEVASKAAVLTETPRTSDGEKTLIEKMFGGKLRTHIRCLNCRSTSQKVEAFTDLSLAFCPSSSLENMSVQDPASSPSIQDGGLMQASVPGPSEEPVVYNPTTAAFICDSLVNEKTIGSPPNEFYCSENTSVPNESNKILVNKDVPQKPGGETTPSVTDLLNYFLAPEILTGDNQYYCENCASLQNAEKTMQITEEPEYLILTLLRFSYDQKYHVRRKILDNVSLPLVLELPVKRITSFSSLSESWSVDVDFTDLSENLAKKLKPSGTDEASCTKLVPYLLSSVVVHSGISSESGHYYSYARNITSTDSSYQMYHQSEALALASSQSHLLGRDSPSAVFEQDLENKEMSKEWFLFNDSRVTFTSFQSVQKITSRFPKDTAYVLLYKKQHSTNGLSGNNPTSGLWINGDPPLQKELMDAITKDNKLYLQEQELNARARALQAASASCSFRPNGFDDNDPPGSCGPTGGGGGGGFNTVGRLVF
In short: as §1

[4] = biological target: T3, USP39 (UniProt Q53GS9)
T3 sequence (whole entry): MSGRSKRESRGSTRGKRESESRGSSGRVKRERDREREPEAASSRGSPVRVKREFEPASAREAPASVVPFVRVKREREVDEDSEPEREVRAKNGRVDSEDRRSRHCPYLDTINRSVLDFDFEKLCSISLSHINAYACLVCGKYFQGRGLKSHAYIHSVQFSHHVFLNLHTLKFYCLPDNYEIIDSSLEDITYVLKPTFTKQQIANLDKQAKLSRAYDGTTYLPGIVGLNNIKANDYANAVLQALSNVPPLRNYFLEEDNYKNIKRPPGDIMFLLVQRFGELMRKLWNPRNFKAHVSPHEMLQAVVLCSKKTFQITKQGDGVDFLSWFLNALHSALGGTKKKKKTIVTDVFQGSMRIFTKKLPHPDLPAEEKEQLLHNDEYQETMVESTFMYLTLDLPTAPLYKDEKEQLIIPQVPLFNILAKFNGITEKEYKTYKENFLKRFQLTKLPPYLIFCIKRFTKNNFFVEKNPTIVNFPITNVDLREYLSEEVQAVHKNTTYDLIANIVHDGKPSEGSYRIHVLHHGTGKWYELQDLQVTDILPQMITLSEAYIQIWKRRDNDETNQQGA
In short: as §1

[5] = biological target: T4, USP4 (UniProt Q13107)
T4 sequence (whole entry): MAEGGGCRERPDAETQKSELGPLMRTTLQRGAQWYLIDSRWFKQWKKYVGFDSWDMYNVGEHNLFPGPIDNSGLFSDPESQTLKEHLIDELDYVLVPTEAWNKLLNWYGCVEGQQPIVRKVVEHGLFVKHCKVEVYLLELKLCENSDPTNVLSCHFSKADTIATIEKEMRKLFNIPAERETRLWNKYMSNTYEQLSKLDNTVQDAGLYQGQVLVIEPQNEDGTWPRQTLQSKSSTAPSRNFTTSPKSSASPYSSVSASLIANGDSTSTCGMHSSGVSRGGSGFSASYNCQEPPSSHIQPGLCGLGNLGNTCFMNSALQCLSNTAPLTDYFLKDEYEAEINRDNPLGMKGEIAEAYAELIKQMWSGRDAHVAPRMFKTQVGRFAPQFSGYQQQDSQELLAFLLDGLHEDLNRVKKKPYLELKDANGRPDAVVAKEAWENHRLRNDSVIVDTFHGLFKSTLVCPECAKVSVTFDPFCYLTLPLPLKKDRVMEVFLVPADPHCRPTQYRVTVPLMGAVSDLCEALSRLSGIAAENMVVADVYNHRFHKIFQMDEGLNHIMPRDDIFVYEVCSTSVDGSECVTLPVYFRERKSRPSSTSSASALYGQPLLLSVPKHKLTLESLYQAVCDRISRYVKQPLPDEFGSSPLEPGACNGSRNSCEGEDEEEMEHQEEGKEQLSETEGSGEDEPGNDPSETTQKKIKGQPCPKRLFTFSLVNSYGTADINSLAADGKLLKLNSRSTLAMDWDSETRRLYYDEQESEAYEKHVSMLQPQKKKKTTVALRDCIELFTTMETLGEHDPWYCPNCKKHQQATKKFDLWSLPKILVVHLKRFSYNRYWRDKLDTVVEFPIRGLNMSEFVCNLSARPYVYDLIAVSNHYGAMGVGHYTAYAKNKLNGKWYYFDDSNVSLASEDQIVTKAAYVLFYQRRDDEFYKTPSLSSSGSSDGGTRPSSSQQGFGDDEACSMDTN
In short: as §1

Measured: log2 ratio of Biotin-Ahx-Ub-VS probe labelling

Sequence of USP34 (Q70CQ2 whole entry, the tested form may be a part): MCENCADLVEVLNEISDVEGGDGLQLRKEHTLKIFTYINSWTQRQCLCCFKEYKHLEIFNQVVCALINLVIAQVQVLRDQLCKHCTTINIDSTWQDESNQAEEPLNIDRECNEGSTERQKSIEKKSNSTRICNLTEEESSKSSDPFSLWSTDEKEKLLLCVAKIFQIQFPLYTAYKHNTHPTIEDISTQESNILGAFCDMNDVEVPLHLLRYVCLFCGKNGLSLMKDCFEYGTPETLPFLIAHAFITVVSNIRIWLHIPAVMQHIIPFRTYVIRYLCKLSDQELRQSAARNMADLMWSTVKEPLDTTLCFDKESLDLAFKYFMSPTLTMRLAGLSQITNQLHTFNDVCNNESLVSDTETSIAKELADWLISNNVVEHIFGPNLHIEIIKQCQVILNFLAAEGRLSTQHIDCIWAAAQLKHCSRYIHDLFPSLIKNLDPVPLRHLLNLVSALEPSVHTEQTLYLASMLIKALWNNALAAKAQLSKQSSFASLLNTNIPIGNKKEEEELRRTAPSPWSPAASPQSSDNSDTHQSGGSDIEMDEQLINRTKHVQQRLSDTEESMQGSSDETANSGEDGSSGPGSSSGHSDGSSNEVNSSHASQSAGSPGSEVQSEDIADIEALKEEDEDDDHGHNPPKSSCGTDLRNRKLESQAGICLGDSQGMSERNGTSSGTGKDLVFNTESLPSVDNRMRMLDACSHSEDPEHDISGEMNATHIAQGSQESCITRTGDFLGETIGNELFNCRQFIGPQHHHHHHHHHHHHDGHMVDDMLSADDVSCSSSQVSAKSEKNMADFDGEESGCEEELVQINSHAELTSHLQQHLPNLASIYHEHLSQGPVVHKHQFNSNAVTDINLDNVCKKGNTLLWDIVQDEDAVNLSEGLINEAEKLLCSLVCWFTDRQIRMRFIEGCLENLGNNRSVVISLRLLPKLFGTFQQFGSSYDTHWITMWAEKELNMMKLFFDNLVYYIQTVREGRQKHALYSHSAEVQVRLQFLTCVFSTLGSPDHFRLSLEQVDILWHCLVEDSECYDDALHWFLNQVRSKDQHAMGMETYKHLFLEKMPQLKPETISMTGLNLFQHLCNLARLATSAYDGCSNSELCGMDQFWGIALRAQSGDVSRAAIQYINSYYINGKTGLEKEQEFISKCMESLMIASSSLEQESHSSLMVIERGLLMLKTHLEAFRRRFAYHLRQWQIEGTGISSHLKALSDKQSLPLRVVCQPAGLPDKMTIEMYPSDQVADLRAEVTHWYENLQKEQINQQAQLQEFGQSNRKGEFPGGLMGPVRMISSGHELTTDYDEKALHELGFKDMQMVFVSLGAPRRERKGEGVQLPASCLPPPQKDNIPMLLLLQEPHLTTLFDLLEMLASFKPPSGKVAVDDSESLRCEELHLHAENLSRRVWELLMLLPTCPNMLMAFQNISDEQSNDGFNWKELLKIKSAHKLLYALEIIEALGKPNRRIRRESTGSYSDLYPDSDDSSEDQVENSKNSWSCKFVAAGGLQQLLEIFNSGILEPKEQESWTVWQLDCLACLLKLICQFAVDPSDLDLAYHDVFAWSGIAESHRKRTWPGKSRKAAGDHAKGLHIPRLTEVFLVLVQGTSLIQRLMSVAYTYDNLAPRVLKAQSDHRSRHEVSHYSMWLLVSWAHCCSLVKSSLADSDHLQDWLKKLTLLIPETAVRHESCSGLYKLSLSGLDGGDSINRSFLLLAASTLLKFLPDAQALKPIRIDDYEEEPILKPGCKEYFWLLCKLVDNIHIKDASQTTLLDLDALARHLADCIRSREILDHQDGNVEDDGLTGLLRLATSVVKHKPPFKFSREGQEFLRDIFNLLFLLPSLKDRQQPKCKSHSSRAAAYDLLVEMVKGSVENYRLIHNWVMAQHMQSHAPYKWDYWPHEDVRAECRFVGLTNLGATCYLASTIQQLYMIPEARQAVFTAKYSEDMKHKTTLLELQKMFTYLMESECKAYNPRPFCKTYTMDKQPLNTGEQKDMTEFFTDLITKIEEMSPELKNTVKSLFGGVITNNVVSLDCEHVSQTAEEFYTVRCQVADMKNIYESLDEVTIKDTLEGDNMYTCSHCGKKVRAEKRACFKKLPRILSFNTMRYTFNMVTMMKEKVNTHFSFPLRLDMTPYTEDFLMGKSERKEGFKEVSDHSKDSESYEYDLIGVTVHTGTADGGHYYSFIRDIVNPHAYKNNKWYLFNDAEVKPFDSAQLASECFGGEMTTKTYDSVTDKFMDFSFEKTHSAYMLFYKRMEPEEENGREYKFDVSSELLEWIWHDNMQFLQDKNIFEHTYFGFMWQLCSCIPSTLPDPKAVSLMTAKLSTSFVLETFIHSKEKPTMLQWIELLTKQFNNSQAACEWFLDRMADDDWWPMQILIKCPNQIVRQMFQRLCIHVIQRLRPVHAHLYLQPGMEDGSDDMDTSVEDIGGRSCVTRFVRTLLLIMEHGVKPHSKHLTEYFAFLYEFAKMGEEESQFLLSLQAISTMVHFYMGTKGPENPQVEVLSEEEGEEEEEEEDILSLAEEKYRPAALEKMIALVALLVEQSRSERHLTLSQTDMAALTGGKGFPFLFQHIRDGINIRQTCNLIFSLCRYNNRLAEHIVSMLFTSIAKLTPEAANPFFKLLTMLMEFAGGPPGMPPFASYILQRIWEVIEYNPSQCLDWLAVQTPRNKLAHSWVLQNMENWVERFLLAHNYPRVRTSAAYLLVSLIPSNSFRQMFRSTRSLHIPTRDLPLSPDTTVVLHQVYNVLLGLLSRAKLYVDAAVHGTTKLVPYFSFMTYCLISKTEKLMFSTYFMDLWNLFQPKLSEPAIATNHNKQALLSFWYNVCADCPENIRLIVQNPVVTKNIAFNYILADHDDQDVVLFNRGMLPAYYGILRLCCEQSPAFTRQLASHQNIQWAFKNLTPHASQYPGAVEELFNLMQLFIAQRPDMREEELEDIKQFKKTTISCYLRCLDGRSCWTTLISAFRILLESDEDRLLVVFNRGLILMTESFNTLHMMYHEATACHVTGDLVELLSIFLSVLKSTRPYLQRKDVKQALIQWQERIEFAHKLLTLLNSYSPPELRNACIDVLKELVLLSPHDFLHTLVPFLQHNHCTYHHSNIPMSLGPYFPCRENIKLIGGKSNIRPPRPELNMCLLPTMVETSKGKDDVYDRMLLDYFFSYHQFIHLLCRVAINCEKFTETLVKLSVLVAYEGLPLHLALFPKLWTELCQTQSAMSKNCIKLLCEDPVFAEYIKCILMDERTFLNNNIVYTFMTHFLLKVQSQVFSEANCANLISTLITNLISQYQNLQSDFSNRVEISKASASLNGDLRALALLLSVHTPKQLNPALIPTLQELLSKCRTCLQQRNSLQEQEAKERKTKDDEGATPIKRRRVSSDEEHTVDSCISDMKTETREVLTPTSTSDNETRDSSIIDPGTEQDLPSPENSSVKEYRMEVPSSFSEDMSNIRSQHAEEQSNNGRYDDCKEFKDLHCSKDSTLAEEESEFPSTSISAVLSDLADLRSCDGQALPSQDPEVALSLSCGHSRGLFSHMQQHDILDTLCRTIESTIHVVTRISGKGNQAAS

CN(C)C(=O)c1ccc(CNC(=O)CCl)cc1
inactive: [1] 0.0263 | [2] 0.0235 | [3] 0.231 | [4] 0.0923 | [5] 0.059
